About 83,000 compounds went through this panel and 20% of them were active in at least one assay; those are over-represented in the sample as a whole.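 Step 1: grow cells in 96-well plates. Step 2: add test compound at a single concentration. Step 3: incubate 48 h. Step 4: record percent growth.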 The source made the active and inactive calls. Rule for the calls: active = growth percent below 10; inactive = the rest.

The test has as its system MDA-MB-435 melanoma. Put plainly: NCI-60 one-dose screen, 48 h (100 = growth as untreated, 0 = no growth, -100 = all killed). The note with it: 10 µM unless noted.
With `COc1ccc(C(=O)c2cc(C)c(OC)c(C)c2)c(OC)c1NC(C)=O`, the growth was -65.2% (active).

For the molecule `CCCCCN1C=C/C(=C\C(=O)n2ccc3ccccc32)c2ccccc21`, the growth was 96.1% (inactive).

Take `COc1ccc(C(=O)C2C(C#N)C(C#N)C3C=Cc4ccccc4N32)cc1` (stereo not drawn): the growth was -47.8% (active).

On to `COc1cc2c(cc1OC)C(=O)/C(=C/c1cc(C)c(O)c(C)c1)S2`, for which the growth was -9.36% (active).

For the molecule `CN1CCN(C(=O)[C@]23CCC(C)(C)C[C@H]2C2=CC[C@@H]4[C@@]5(C)C/C(=C/c6cccnc6)C(=O)C(C)(C)[C@@H]5CC[C@@]4(C)[C@]2(C)CC3)CC1`, the growth is 59.1% (inactive).

Take `COc1cc(C=O)ccc1OC1OC(COC(C)=O)C(OC(C)=O)C(OC(C)=O)C1OC(C)=O` (stereo not drawn): the growth is 107% (inactive).

Consider `Cc1ccc(CNc2c3ccccc3nc3cc(NC(=O)CCN4CCCC4)ccc23)cc1`, for which the growth is 8.86% (active).

Regarding `N#Cc1c(NCc2ccccc2I)sc2c1CCCCC2`, the growth is 99.9% (inactive).

As to `Cn1nc(CC#N)c2c(=N)n(N)cnc21`, the growth is 107% (inactive).

Consider `COc1cc2nc(-c3ccc(Cl)cc3)cc(OCCCN3CCCC3)c2cc1OC`, for which the growth was -7.23% (active).

Consider `CCCCCCNC(=O)Nc1ccc2cc3ccc(NC(=O)NCCCCCC)cc3nc2c1`, for which the growth is -83.6% (active).

As for `O=C(Cn1c(C(=O)c2ccccc2)nc2ccccc21)c1ccc(F)cc1`, the growth was -32% (active).

For `O=C(/C(=C\c1ccc([N+](=O)[O-])cc1)S(=O)Cc1ccc(F)cc1)c1ccc(F)cc1` (stereo not drawn), the growth is 53.7% (inactive).

`Cn1ccc2c1CC1CN(Cc3ccco3)C(=O)C1C2C(=O)O` (stereo not drawn): the growth was 101% (inactive).

As to `O=C(O)c1ccc(-c2nn(-c3ccc(C(F)(F)F)cc3)cc2CNc2ccc(Oc3ccccc3)cc2)cc1`, the growth is 87.5% (inactive).

With `N#CC(C(=O)/C(=N/NC(=O)c1ccccc1O)C(C#N)c1ccccc1)c1ccccc1` (stereo not drawn), the growth is 24.1% (inactive).

For the molecule `Cc1ccc(NC(=O)Cc2ccc(/C=C/C(=O)c3ncc[nH]3)cc2)cc1`, the growth was 28.7% (inactive).

On to `Nc1n[nH]c2cccc(C#Cc3cccc(C(=O)Nc4cc(CN5CCOCC5)cc(C(F)(F)F)c4)c3)c12`, for which the growth was 23.4% (inactive).

For `O=C(/C=C(/C=C/c1coc2ccccc12)OB(F)F)/C=C/c1coc2ccccc12`, the growth was 48.1% (inactive).

`Cc1nc2sccn2c1-c1cn2ccsc2n1`: the growth was 95.9% (inactive).

In the case of `C=C1C(=O)O[C@H]2[C@H]1CC/C(CNC(=O)/C=C/c1ccccc1)=C\CC[C@@]1(C)O[C@@H]21`, the growth is -8.54% (active).

For `N#CC1=C(N)Oc2c(cnn2-c2ccc([N+](=O)[O-])cc2[N+](=O)[O-])C1c1ccccc1` (stereo not drawn), the growth was 101% (inactive).

As for `NNC(=O)c1ccc(-n2nc(-c3ccccc3)c3ccccc32)cc1`, the growth is 93.9% (inactive).

As for `CC1=CCC(OC(=O)C(C)(O)CCC(O)(C(=O)OC2(C)C=CC(O)(C(C)C)CC2)C(C)C)(C(C)C)CC1` (stereo not drawn), the growth was 104% (inactive).

As to `S=c1cc(S)c2cc(Br)ccc2[nH]1`, the growth was 95.5% (inactive).

For `NCCCCCCNc1cc(-c2cccc(OC(F)(F)F)c2)nc2ccc(N3CCCC3)cc12`, the growth was -99.8% (active).

With `COc1cccc(-c2cc(C(=O)Nc3ccc(/C=C/c4ccc(OC5CCN(C)CC5)cc4)cc3)ccc2OC)c1`, the growth was -77.4% (active).

On to `COC(=O)/C=C1\S/C(=N\NC(=O)c2cc3ccc2/C=C\c2ccc(cc2)/C=C\3)N(Cc2ccccc2)C1=O`, for which the growth was 91.6% (inactive).

Turning to `Nc1c(C(=O)Nc2cccc3cnccc23)sc2nc3c(cc12)CN(Cc1ccccc1)CC3`, the growth is 108% (inactive).

Consider `Cc1c(C(=O)NCCC(=O)NO)sc2ncnc(Nc3ccc(NC(=O)Nc4cccc(C(F)(F)F)c4)cc3)c12`, for which the growth is 103% (inactive).

Take `O=S(=O)(NCCCNc1nccc(-c2c(-c3cccc(F)c3)nc3sccn23)n1)c1cccc2ccccc12`: the growth is 22.6% (inactive).

`CN1C(N2CCN(S(=O)(=O)c3ccccc3)CC2)=NS(=O)(=O)c2ccccc21`: the growth is 109% (inactive).

For `N#C/C(=C\c1ccccn1)c1nc2cc(Cl)ccc2s1`, the growth was 74.7% (inactive).

Consider `COc1cc2oc(-c3cccc(C(=O)Nc4ccccc4)c3)cc(=O)c2c(O)c1OC`, for which the growth was 58.3% (inactive).

With `COc1ccc(/C=C2\Oc3cc(OCCCN4CCCCC4)ccc3C2=O)cc1OC`, the growth is 100% (inactive).

For `O=S(=O)(NCCNc1nccc(-c2c(-c3cccc(F)c3)nc3sccn23)n1)c1ccc(Cl)cc1`, the growth was 26.3% (inactive).

As to `COc1ccc2c(c1)oc1c(C)c3c(c(C)c12)C(=O)N(CCN1CCOCC1)C3=O`, the growth was 105% (inactive).

For the molecule `CNCCn1c(=O)c2cc(OC)c(OC)cc2c2ccc3cc4c(cc3c21)OCO4`, the growth is -61% (active).

The record behind these values is PubChem BioAssay (NCI).
